Assay outcomes as filed in PubChem.
Rows were chosen to be rich in hits. Some 5.4% of all compounds tested hit in one or more screens of this group.
FXN GAA850 act: activators of GAA850 frataxin (FXN) promoter. AID 540364. activation, % at 6 µM. HEK293 lucGAA850 FXN promoter luciferase reporter, 24 h; percent of 10 µM SAHA response. hit rate 0.56% among 360,000;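 active = activation above the average of all compounds screened plus 3 SD, cutoff fixed separately per campaign, cut at about 7.5% in these data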
AHR act: activators of human aryl hydrocarbon receptor | AID 2796 | AHR-responsive luciferase reporter cells, luminescence | P35869 | hit rate 2.5% among 320,000 | activation, % at 5 µM; in the data active = activation above about 47%
Target sequence (P35869 whole entry, looked up): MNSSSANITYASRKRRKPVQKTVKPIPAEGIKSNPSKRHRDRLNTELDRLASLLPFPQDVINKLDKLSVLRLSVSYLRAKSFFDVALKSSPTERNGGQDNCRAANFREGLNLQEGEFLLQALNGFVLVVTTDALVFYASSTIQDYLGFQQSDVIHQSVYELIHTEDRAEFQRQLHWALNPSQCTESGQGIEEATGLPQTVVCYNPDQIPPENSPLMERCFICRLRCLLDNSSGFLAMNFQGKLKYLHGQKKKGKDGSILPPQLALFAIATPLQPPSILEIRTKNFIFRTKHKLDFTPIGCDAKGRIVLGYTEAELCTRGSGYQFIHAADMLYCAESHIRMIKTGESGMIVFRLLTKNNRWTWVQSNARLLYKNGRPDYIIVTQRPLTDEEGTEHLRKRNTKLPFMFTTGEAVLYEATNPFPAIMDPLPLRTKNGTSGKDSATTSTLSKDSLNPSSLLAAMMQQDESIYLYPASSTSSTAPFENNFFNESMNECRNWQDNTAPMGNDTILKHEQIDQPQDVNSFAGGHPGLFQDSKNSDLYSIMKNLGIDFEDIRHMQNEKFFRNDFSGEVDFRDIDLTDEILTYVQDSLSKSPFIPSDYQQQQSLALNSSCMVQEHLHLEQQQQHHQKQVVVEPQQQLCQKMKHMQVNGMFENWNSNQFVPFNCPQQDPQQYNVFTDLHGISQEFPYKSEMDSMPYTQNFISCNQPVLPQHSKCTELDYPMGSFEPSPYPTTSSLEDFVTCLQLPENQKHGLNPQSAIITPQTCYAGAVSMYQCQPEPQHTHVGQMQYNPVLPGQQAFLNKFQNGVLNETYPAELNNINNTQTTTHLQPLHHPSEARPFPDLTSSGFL
HSF-1 act: increases HSF-1 driven luciferase reporter signal; NIH3T3-HGL HSF-1 luciferase reporter, MG132, 8 h; 100% = twice DMSO control signal; activation, % at 9 µM; hit rate 1.7% among 300,000;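 active = mean replicate activation of at least 50% with a set share of replicates each reaching 50%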
DAX1 inh: inhibitors of human orphan nuclear receptor DAX1 (NR0B1). P51843. HEK293 Gal4-DAX1 luciferase reporter, luminescence. inhibition, % at 6.75 µM. hit rate 0.99% among 340,000. AID 504766;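 active = inhibition above the mean over all tested compounds plus 3 SD, cut at about 4.2% in these data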;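 note: inhibition shows as a rise in luminescence from relieved DAX1 repression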
HSF1 inh: HSF1 inhibition; NIH3T3-HGL HSE-luciferase, MG132-induced, luminescence 8 h; hits give low values; activity change, negative = inhibition, % at 7.5 µM (by protocol); hit rate 0.77% among 300,000; AID 2098;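 active = more than half of replicate wells show activity change below -50%, luminescence cut by over half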;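 note: luciferase reports HSF-1 transcriptional activity via heat shock element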
Large screens that a line does not name were inactive.

O=C(NCCCn1ccnc1)c1ccc2ccccc2c1	AHR act 60
O=C(NCCCn1ccnc1)/C(=C/c1ccco1)NC(=O)c1ccccc1	HSF-1 act 62
O=c1oc(-c2cccs2)nc2sc3c(c12)CCCC3	HSF-1 act 63
COc1ccc(N(CC(=O)NCc2ccccc2C)S(=O)(=O)c2ccccc2[N+](=O)[O-])c(OC)c1	none
COc1ccc(NC(=O)/C(Cl)=C(/Cl)S(=O)(=O)Cc2ccccc2)cn1	HSF1 inh -75.8 (no result: AHR act)
COCCn1c(SCC(=O)Nc2ccc(NC(C)=O)cc2)nc2c([nH]c3ccccc32)c1=O	AHR act 74
Cn1c(-c2ccc(F)cc2)cnc1NCc1cc2c(cc1[N+](=O)[O-])OCO2	none
c1ccc(COc2cccc(CN3CCN(c4ccccn4)CC3)c2)cc1	HSF1 inh -55
CCOC(=O)Cc1csc(SCC(=O)Nc2cccc(Cl)c2)n1	HSF-1 act 58.3
CC1CCC(NC(=O)C2CCN(C(=O)Nc3ccccc3)CC2)CC1 (stereo not given)	none (no result: HSF-1 act, HSF1 inh)
COc1ccc(S(=O)(=O)N2CCCCC2c2cc(C(=O)Nc3ccc(F)c(Cl)c3)no2)cc1 (stereo not given)	none (no result: AHR act, HSF-1 act, DAX1 inh, HSF1 inh)
O=C(Nc1ccc2oc(-c3ccccc3)nc2c1)c1cccs1	HSF-1 act 92.8
Cn1cc(-c2cc(C(=O)O)on2)cn1	none
CCS(=O)(=O)N1CCN(C(=O)c2ccccc2)CC1	HSF1 inh -86
O=C(Nc1ccccc1)[C@@H]1CC=C[C@@H]2CCN(Cc3ccc(Cl)c(Cl)c3)C(=O)[C@@H]21	none
COc1ccc(OC)c(Nc2cc(C)c3ccccc3n2)c1	AHR act 49
Nc1ccccc1SCc1ccccc1Cl	AHR act 67 (no result: DAX1 inh)
C(=N\Nc1nc2ccccc2[nH]1)/c1ccccc1	HSF-1 act 199
CCOC(=O)C1=NOC2C3CC(C12)C1C(=O)N(CCc2ccc(OC)c(OC)c2)C(=O)C31 (stereo not given)	HSF1 inh -71
Cc1nc(SCc2nc3ccccc3[nH]2)c2oc3ccc(Br)cc3c2n1	none (no result: HSF-1 act, HSF1 inh)
CCc1cc2cc(C(=O)Nc3ccccc3F)sc2s1	HSF-1 act 57
Cc1cccc(C(=O)Nc2sc(C)c(-c3ccccc3)c2C#N)c1	AHR act 50
COC(=O)c1cc(NS(=O)(=O)c2ccc(C(C)C)cc2)ccc1N1CCOCC1	none
COc1ccccc1NCc1nnc(-c2ccccc2)o1	none
COc1ccc(CNC(=O)C2CCC(=O)N(C3CCCCCC3)C2)c(OC)c1 (stereo not given)	none (no result: AHR act, HSF-1 act, HSF1 inh)
CN(CC(=O)Nc1ccc(F)cc1)C(=O)Cn1nnc(-c2ccccc2)n1	none
O=c1c2cc(Br)ccc2[nH]c(=S)n1Cc1ccccn1	AHR act 67
CCNC(=S)N1CCN(S(=O)(=O)c2cccc(C(F)(F)F)c2)CC1	HSF-1 act 72
CC(=O)Nc1ccc(-c2csc(NC(=O)C3CSC4(C)CCC(=O)N34)n2)cc1 (stereo not given)	none
COC(=O)c1c(NC(=O)CN2CCC3(O)CCCCC3C2c2ccccc2OC)sc(C)c1C (stereo not given)	none
COc1cc2c(cc1OC)C(c1ccc(-c3ccc(Cl)c(Cl)c3)o1)=NCC2	AHR act 63
Oc1ccc2ccccc2c1/C=N/Nc1nnc(-c2ncc[nH]2)c2ccccc12	none
Cc1ccccc1OCC(=O)NNC(=O)c1ccoc1C	none (no result: HSF-1 act, HSF1 inh)
COc1ccc(NC(=O)N2CCc3ccccc32)cc1	HSF-1 act 65
c1ccc(-c2nc(SCc3nc4ccccc4[nH]3)c3oc4ccccc4c3n2)cc1	AHR act 68 (no result: HSF-1 act, HSF1 inh)
O=C(CN1CCN(Cc2ccccc2Cl)C1=O)NCc1cccnc1	DAX1 inh 6.0
CCOc1ccc(CCNC(=O)COC(=O)C2=NNC(=O)CC2)cc1OCC	none
COc1ccccc1C(NC(=O)C1CCN(CCOc2ccccc2)CC1)c1ccccn1 (stereo not given)	none (no result: AHR act, HSF-1 act, DAX1 inh, HSF1 inh)
COc1cc2c(cc1NC(=O)Nc1ccccc1)oc1ccccc12	AHR act 47.9
OCCCN=c1cc(-c2ccccc2)oc2ccc(Cl)cc12	HSF-1 act inconclusive
COc1cc([N+](=O)[O-])c2nc(C(=O)O)ccc2c1	none (no result: AHR act, HSF-1 act, HSF1 inh)
N#C/C(=C\c1c[nH]c2ccccc12)C(=O)NC1CC1	none
O=C(NCc1ccccc1)C1CCCN(S(=O)(=O)c2cccc3nsnc23)C1 (stereo not given)	HSF1 inh -72
N/C(=N\OC(=O)C1CCCCC1)c1ccc(Br)cc1	HSF-1 act 57
CCC1=NN(C(=O)c2ccc(Cl)cc2)C(O)(c2ccc(C)cc2)C1 (stereo not given)	none (no result: AHR act)
Cc1ccc(CNC(=O)NCc2ccccc2)cc1	none
COc1ccc(N(C)C(=O)c2oc(=O)c3ccccc3c2-c2ccccc2)c(OC)c1	HSF1 inh -79
O=C1c2ccccc2C(=O)C1Cc1cccc2ccccc12	AHR act 61
O=C(c1ccc(-c2ccccc2)cc1)N1CCN(c2ccccc2)CC1	DAX1 inh 4.8
O=C(N/N=C/c1c[nH]c2ccc(Br)cc12)c1ccncc1	AHR act 73.5
Cc1ccccc1OCCOc1ccccc1C=C(C#N)C#N	none (no result: FXN GAA850 act, HSF-1 act, DAX1 inh, HSF1 inh)
CCNC(=S)NNC(=O)c1ccccc1OC(F)F	none
CC1(C)CC(N=c2cc(-c3ccccc3)oc3ccc(Cl)cc23)CC(C)(C)N1	DAX1 inh 5.9 (no result: AHR act)
CCN(CC)C(=O)Oc1ccc(Br)cc1C(=O)Nc1ccc(F)cc1F	AHR act 88.8, HSF-1 act 72.4
COc1cc([C@H]2c3[nH]c4ccccc4c3C[C@H]3C(=O)N4[C@@H](c5cc(OC)c(OC)c(OC)c5)c5[nH]c6ccccc6c5C[C@H]4C(=O)N23)cc(OC)c1OC	none
CCc1ccc2[nH]c(C(=O)Nc3ccc(F)cc3Br)cc2c1	AHR act 49
CCOC(=O)c1cnc2ccc(OCC)cc2c1NCCCN1CCOCC1	none
CC(C)C(=O)NNC(=O)c1csc(-c2cccs2)n1	none
O=C(CSc1nc(O)c(-c2ccccc2)c(=O)[nH]1)N1CCOCC1	none
O=C1C(C=NCc2ccco2)=C(O)c2ccccc21	DAX1 inh 4.3
CC1=C(C(N)=O)C(c2cccnc2)n2nc(-c3cccc(Cl)c3)nc2N1 (stereo not given)	none
CCCOc1ccc(-c2nc(=S)[nH][nH]2)cc1	DAX1 inh 4.5
Fc1cccc(NC(=S)N2CCc3ccccc32)c1	none (no result: AHR act, HSF-1 act, HSF1 inh)
Cc1ccc(C)c(NC(=O)CSc2n[nH]c(-c3ccccn3)n2)c1	none
O=C(C1CC1)N1CCc2cc(S(=O)(=O)NCc3ccccc3)ccc21	none
CC(Cc1cccnc1)NC(=O)c1cc(COc2ccc(F)cc2Cl)on1 (stereo not given)	none
Cc1ccc(OCCCn2c(CO)nc3ccccc32)cc1	none
O=C(CCC(=O)N1CCN(c2ccc(O)cc2)CC1)c1ccc(Br)cc1	HSF-1 act 91 (no result: FXN GAA850 act, DAX1 inh)
Oc1ccc(-c2csc(Nc3cccc4ccccc34)n2)cc1O	AHR act 52
